Screening results: PubChem, several laboratories
PostGolgi yeast – phenotypic screen on post-Golgi transport, primary screen | post-Golgi transport phenotypic cell assay | inhibition, % at 10 µM | 98,000 tested, 0.9% active | AID 739, 2007;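 further: yeast cells grown in 1536-well plates; yeast grown about 18 h at 30C before absorbance read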
PostGolgi ctrl – growth inhibition of yeast control strain, primary screen, counter-screen for post-Golgi transport modulator project. efflux-deficient yeast background strain, growth absorbance A615, 16 h. inhibition, % at 10 µM. 98,000 tested, 5% active
Cav32 inh – Cav3.2 calcium influx blockers – cell-based, Fluo-4 calcium fluorescence, FDSS, MLSMR library, primary screen; Voltage-dependent T-type calcium channel subunit alpha-1H (Homo sapiens), O95180; Cav3.2-expressing cells; active compounds read low; B-score at 10 µM; 100,000 tested, 4% active;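 active means single-dose well whose peak fluorescence ratio is a statistical outlier from its plate by either plate-standardised score or position-corrected B-score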
D1 mod – D1 CRE-luciferase signal change, two-sided – cell-based, HEK293 D1, dopamine EC30, D1 allosteric modulator project, primary screen; 58,000 tested, 5.9% active; AID 641, 2007; B-score at 10 µM; dopamine EC30 potentiation; actives deviate in either direction; D(1A) dopamine receptor (Homo sapiens), P21728;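 active means luminescence count or its row- and column-corrected plate score outside the 99.7% band of the plate's sample wells, on either side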
PLAP act – PLAP enzyme activators, biochemical, luminescence, HTS | Alkaline phosphatase, placental type (Homo sapiens), P05187 | purified PLAP enzyme, luminescent substrate read-out; active compounds read high | activation fold at 20 µM | 96,000 tested, 1.2% active; in the data active means activation fold above about 2
Target sequence (P05187 whole entry, looked up): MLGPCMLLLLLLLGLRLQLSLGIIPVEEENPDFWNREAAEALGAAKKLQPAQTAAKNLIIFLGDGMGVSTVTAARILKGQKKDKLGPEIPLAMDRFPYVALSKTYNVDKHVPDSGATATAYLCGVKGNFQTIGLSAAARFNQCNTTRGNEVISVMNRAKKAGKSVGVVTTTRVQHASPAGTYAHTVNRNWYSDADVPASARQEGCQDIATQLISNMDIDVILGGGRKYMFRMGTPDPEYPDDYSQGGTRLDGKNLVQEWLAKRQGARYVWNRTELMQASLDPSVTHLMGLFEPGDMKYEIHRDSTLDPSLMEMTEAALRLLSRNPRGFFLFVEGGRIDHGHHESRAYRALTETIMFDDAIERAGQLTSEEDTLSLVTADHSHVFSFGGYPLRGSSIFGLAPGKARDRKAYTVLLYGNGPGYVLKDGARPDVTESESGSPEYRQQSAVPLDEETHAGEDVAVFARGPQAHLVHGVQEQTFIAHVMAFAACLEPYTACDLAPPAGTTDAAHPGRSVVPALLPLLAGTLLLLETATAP
hDAT+cocaine – changed hDAT dopamine uptake under cocaine IC80, either direction, primary screen, cocaine antagonist project, cell-based, LLC-PK1 hDAT, [14C]-dopamine uptake, MLSMR. Sodium-dependent dopamine transporter (Homo sapiens), Q01959. LLC-PK1 hDAT cells, [14C]-dopamine uptake with cocaine IC80; actives deviate in either direction. B-score at 10 µM. AID 449768, 2010. 110,000 tested, 1.3% active;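 active means Z score or B-score, a plate-position-corrected score, falls beyond the plate's 99.7% confidence bounds, in either direction; inactive means both scores lie inside the 99.7% bounds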
Numbers stand for hits; i = inactive; nt = not tested or not shown. Most compounds without a hit are left out; they make up all but 12% or so of the library. Unless noted, no stated cut-off is given here; in the data, active means inhibition above about 30%; inactive means the rest.

SMILES	PostGolgi yeast	PostGolgi ctrl	Cav32 inh	D1 mod	PLAP act	hDAT+cocaine
COc1cc(NC(=O)c2ccco2)c(OC)cc1NC(=O)CCC(=O)Nc1cc(C)ccc1C	i	i	i	nt	i	i
COc1ccc(OC)c(C(=O)c2coc3ccc(O)cc23)c1	i	i	-4.7	i	i	i
Cn1c(SCC(=O)Nc2nc3c(s2)CCCC3)nnc1-c1ccccc1	i	i	-6.1	i	i	i
CC(SCc1ccccc1)C(=O)Nc1ccc2c(c1)OCO2 (stereo not drawn)	i	i	i	nt	i	i
CCCC(=O)Nc1sc2c(c1C#N)CCCCC2	nt	nt	i	nt	nt	i
O=C(Nc1ccc(Cl)c(Cl)c1)N(Cc1cccnc1)Cc1ccco1	96.3	104.8	nt	i	i	nt
COc1ccc(N(C(=O)c2ccccc2OC(C)=O)C(C)C2CC2)cc1 (stereo not drawn)	i	i	i	nt	i	i
O=C(Nc1ccc(OCC(F)(F)C(F)F)c(C(F)(F)F)c1)c1ccccc1	nt	nt	i	nt	nt	i
CS(=O)(=O)N(CC(=O)NCc1ccccc1)C1CCCCC1	nt	nt	i	nt	nt	i
Cc1ccc(C)c(Nc2ncnc3nc[nH]c23)c1	i	i	i	i	2.4	i
CCN(C(=O)CN1CCN(c2ccc(OC)cc2)CC1)c1c(N)n(Cc2ccccc2)c(=O)[nH]c1=O	i	i	i	i	i	nt
Cc1ccc(-c2nnc(SCC(=O)Nc3nc4c(s3)CCCC4)n2C)cc1	i	i	i	nt	i	i
Clc1ccc(CON/C=N/c2ncnc3sccc23)c(Cl)c1	i	i	i	nt	i	i
O=C(Nc1ccc(S(=O)(=O)N2CCCc3ccccc32)cc1)C1CCCO1 (stereo not drawn)	i	i	i	i	i	i
CCn1c(Sc2ccc(N)cc2Cl)nc2ccccc21	i	46	i	nt	i	i
CS(=O)(=O)N1N=C(c2ccccc2)CC1c1cccs1 (stereo not drawn)	i	i	i	nt	i	i
COc1ccc(-c2noc(CSc3nnc(Cc4ccccc4)n3-c3cccc(C)c3)n2)cc1OC	i	i	-5.5	i	i	i
CCn1c(=O)c(=O)[nH]c2cc(C(=O)N3CCN(c4ccccc4F)CC3)ccc21	i	i	i	i	i	i
O=C(NC(Cc1ccccc1)c1ccc2c(c1)OCCCO2)c1ccccc1F (stereo not drawn)	i	i	i	nt	i	2.63
COc1ccc(-c2cc(C(=O)Nc3cc(OC)cc(C(=O)Nc4cccc(C(F)(F)F)c4)c3)[nH]n2)cc1	nt	nt	i	nt	nt	i
O=C(Nc1nc(COc2ccccc2)cs1)C12CC3CC(CC(C3)C1)C2	i	37	i	nt	i	i
CC(Nc1nc(N2CCCCC2)nc2ccccc12)c1ccccc1 (stereo not drawn)	i	i	-6.98	nt	i	i
CCOC(=O)/C(C#N)=C1/C=CN(c2ccc(C)cc2)C=N1	i	i	i	nt	i	i
CCOC(=O)c1c(C)[nH]c(C(=O)OC)c1CCC(=O)OC	i	i	i	i	i	i
O=C(O)CCC(=O)N1CCc2cc(S(=O)(=O)N3CC=C(c4ccccc4)CC3)ccc21	i	i	i	nt	i	i
SMILES	PostGolgi yeast	PostGolgi ctrl	Cav32 inh	D1 mod	PLAP act	hDAT+cocaine
C=CCNc1nnc(SC2CC(=O)N(c3ccc(OCCC)cc3)C2=O)s1 (stereo not drawn)	i	i	3.3	nt	i	i
CC(=O)Nc1ccc(S(=O)(=O)N2CCN(c3cccc(C)c3C)CC2)cc1	i	51	i	i	i	i
O=C(Nc1nnc(-c2cccs2)o1)c1cccc(Oc2ccccc2)c1	34	i	-8.3	i	i	i
O=C(N/C=N/OCc1ccc(Cl)cc1Cl)NOCc1ncc(C(F)(F)F)cc1Cl	i	34	i	nt	2	i
CCOC(=O)c1ccc(Nc2ncnc3nc[nH]c23)cc1	i	i	i	-5.87	i	i
O=c1c2ccccc2oc2ccc(-c3ccc4[nH]ccc4c3)cc12	nt	nt	i	nt	nt	i
CCOn1c(=O)c(C)[n+]([O-])c2ccccc21	nt	nt	i	nt	nt	i
O=C1CCCN1CCCNc1ncnc2c1cnn2-c1ccc(Cl)cc1	i	38	i	i	i	i
O=C(C1CCCO1)N1CCN(C(c2ccccc2)c2ccccc2)CC1 (stereo not drawn)	i	i	i	i	i	i
COc1ccc2[nH]cc(CCN=C3SCC(=O)N3C)c2c1	i	i	i	i	i	i
ON=Cc1cccn1-c1ccccc1	30.5	i	i	i	i	i
Cc1cc(C)cc(NC(=O)c2nnn(Cc3cc(C)ccc3C)c2N)c1	i	37	i	i	i	i
CCOc1ccccc1N1CCN(c2nc3ccccc3nc2C(C#N)C(=O)OC)CC1 (stereo not drawn)	i	i	-7.6	-4.3	i	i
COc1cc2nc(NCC3CCCO3)n3nc(-c4cccnc4)nc3c2cc1OC (stereo not drawn)	i	i	nt	i	2	i
O=c1oc(-c2ccccc2)nc2c1C1(CCCCC1)Cc1ccccc1-2	i	i	i	nt	i	i
COCCCNc1cc(C)nc2ccccc12	i	i	i	nt	i	i
CC(Sc1nnc(Cc2cccs2)n1C1CCCCC1)C(=O)N1CCc2ccccc21 (stereo not drawn)	i	34	-6.5	nt	i	i
Cc1ccc(Sc2ncccc2COC(=O)Nc2ccccc2)cc1	i	i	i	nt	i	i
O=c1c2cccnc2[nH]c(=S)n1CCCN1CCN(c2ccc(F)cc2)CC1	i	42	i	nt	i	i
CCc1ccc(-n2nnnc2SCC(=O)NNC(=O)c2ccco2)cc1	i	i	i	nt	2.3	i
CC(=O)NC1(C(F)(F)F)C(=O)NC(C)=C1C#N (stereo not drawn)	i	i	i	nt	i	i
O=[N+]([O-])c1cccc(N=NN(CCO)c2cccc([N+](=O)[O-])c2)c1	i	i	i	nt	i	i
CCOC(=O)N1CCN(C(=O)Nc2cccc(Cl)c2)CC1	i	i	i	nt	i	i
CC(C)COC(=O)N1CC(O)CC1C(=O)O (stereo not drawn)	i	i	i	i	i	i
O=[N+]([O-])c1nn(-c2ccc3c(c2)OCCO3)n(O)c1=NCc1ccccc1Cl	i	44.3	i	nt	i	13.6
O=C(Nc1ccc(OCC(F)(F)C(F)F)c(C(F)(F)F)c1)c1ccccc1O	i	85	i	nt	i	i
Cc1cc(N2CCOCC2)nc(SCc2ccc(Cl)cc2Cl)n1	i	42	i	nt	i	i
Cc1ccc(-n2c(C)cc(C3N=C(N)Nc4nc5ccccc5n43)c2C)c(C)c1 (stereo not drawn)	i	46	i	i	i	i
C=CCN(C(=O)CNS(=O)(=O)c1ccccc1)C(C(=O)NCCOC)c1ccncc1 (stereo not drawn)	i	i	i	i	i	i
